Laboratory results as given in PubChem BioAssay (NCATS).
Values joined by “and” are separate entries in the source; they are usually repeats but may differ in a detail not shown here. Equal values may be shown once. Records with an inconclusive call do not appear. Active and inactive are the calls of the source. Calls follow the shape of the dose curve; as a rule, active = well fitted inhibition curve with a large enough effect; inconclusive = small, poorly fitted or top-dose-only effect; inactive = flat fitted curve, though single readings scatter.

Key:
CRL-7250 [1] = experiment: Cytotoxic Profiling of Annotated Libraries Using Quantitative High-Throughput Screening (AID 1296008); details: Five cell lines viability, CellTiter-Glo ATP luminescence, 48-72 h; max response: stronger effect = lower value; as to max response: % is scaled to controls: 0 for no effect and ±100 for the full control effect
Method in brief: (§1)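 Compounds were pin-transferred onto cells and incubated 48 or 72 hr at 37 degree Celsius, 95% humidity. CellTiter-Glo was added, plates sat 10 min at room temperature, then ATP-coupled luminescence was imaged as the viability read-out.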

HEK293 = experiment: as above; details: Five cell lines viability, CellTiter-Glo ATP luminescence, 48-72 h; max response: stronger effect = lower value
Method in brief: as §1

HaCat [2] = experiment: as above; details: Five cell lines viability, CellTiter-Glo ATP luminescence, 48-72 h; max response: stronger effect = lower value
Method in brief: as §1

KB-3-1 = experiment: as above; details: Five cell lines viability, CellTiter-Glo ATP luminescence, 48-72 h; max response: stronger effect = lower value
Method in brief: as §1

NIH3T3 = experiment: as above; details: Five cell lines viability, CellTiter-Glo ATP luminescence, 48-72 h; max response: stronger effect = lower value
Method in brief: as §1

CRL-7250 [3] = experiment: qHTS assay to identify novel small-molecules to repurpose for Merkel cell carcinoma treatment (AID 1296009); details: MCC and control cell lines, CellTiter-Glo viability, 72 h; at 44.8 µM (top of the series) unless noted
Method in brief: (§2)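 Viability readout: ATP luminescence (CellTiter-Glo) after 72 hr drug exposure at 37 degree celsius. Dose-response format was 8 points for NPC and 11 points for MIPE; data normalized to in-plate controls.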

MCC-13 = experiment: as above; details: MCC and control cell lines, CellTiter-Glo viability, 72 h; series mostly up to 46 µM
Method in brief: as §2

W2 = experiment: qHTS profiling for inhibitors of Plasmodium falciparum proliferation (AID 504749);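 also: 0% = DMSO vehicle and full inhibition = artemisinin control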; details: P. falciparum in erythrocytes, SYBR Green DNA, 72 h; series mostly up to 28.7 µM
Method in brief: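 Quantitative HTS: compounds pinned into medium, infected erythrocytes added (0.3% parasitemia, 2.5% hematocrit), 72 h culture at 37 C under 5% CO2. Saponin/Triton lysis with SYBR Green I, overnight RT, then fluorescence read.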

HACAT [4] = experiment: qHTS assay to identify novel small-molecules to repurpose for Merkel cell carcinoma treatment (AID 1296009); details: MCC and control cell lines, CellTiter-Glo viability, 72 h; at 44.8 µM (top of the series) unless noted
Method in brief: as §2

HEK293T = experiment: as above; details: MCC and control cell lines, CellTiter-Glo viability, 72 h
Method in brief: as §2

[5] = at 44.8 µM (top of the series) unless noted
Also: nearly all actives have a fitted effect of over 60% in size.

NNc1ccccc1
inactive: outcome (CRL-7250 [1]) | max response (HEK293) 3.08% | max response (HaCat [2]) 1.05% | max response (KB-3-1) -8.39% | max response (NIH3T3) 4.99% | outcome (CRL-7250 [3]) | outcome (MCC-13)

O=C1OC(c2ccc(O)c(S(=O)(=O)O)c2)(c2ccc(O)c(S(=O)(=O)O)c2)c2c(Br)c(Br)c(Br)c(Br)c21
inactive: Potency (W2) | max response (CRL-7250 [1]) -1.01% | outcome (HEK293) | outcome (HaCat [2]) | max response (KB-3-1) 10.3% | outcome (NIH3T3) | outcome (HACAT [4]) | outcome (HEK293T; [5]) | outcome (MCC-13)

CC1(C)C(C=C(Cl)Cl)C1C(=O)OC(C#N)c1cccc(Oc2ccccc2)c1 (stereo unspecified)
inactive: max response (CRL-7250 [1]) 2.32% | max response (HEK293) 2.42% | outcome (HaCat [2]) | max response (KB-3-1) 2.32% | outcome (NIH3T3) | outcome (HACAT [4]) | outcome (MCC-13)

CCOC(=O)CC(SP(=S)(OC)OC)C(=O)OCC (stereo unspecified)
inactive: Potency (W2) | max response (CRL-7250 [1]) -3.52% | outcome (CRL-7250 [1]) | outcome (HEK293) | max response (HaCat [2]) -7.37% and 2.49% | max response (KB-3-1) -10.3% and -23.1% | max response (NIH3T3) -6.65% and 2.23% | outcome (CRL-7250 [3]) | outcome (HEK293T; at 44.8 µM (top of the series)) | outcome (HEK293T; at 92 µM (top of the series)) | outcome (MCC-13)

O=C(O)/C=C\C(=O)O
inactive: max response (CRL-7250 [1]) -1.31% | max response (HEK293) -3.36% | max response (HaCat [2]) 1.05% | max response (KB-3-1) -5.31% | max response (NIH3T3) -5.56%

Oc1ccc(Cl)cc1
inactive: Potency (W2) | max response (CRL-7250 [1]) -6.01% | outcome (HEK293) | outcome (HaCat [2]) | max response (KB-3-1) -9.29% | max response (NIH3T3) 0.545% | outcome (HACAT [4]) | outcome (HEK293T; [5]) | outcome (MCC-13)

COC(=O)[C@@H](N)CCCN/C(N)=N/[N+](=O)[O-]
inactive: outcome (CRL-7250 [1]) | outcome (HEK293) | max response (HaCat [2]) -19.5% | max response (KB-3-1) -3.97% | max response (NIH3T3) 1.98% | outcome (CRL-7250 [3]) | outcome (HEK293T; [5]) | outcome (MCC-13)
